# Laboratory results taken from PubChem BioAssay AID1159580 (chemical genetic matrix, 2015).
# Among all 5,500 compounds or so, about 2,000 (36%) were called active. About 18% were inconclusive and are not listed. The list shows a part of the results. Values without a mark were called inactive. Cut-off read from the data, not from the text of the source: active = normalized growth mostly below about 0.91 (no sharp cut-off); inconclusive = no clear call, values can overlap the other calls; inactive = mostly above about 0.92.
# Test: chemical genetic growth profiling, strain panel (AID 1159580);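 note: tested at 20 µM; growth read once vehicle control cultures reached saturation at 30 °C; 1 = growth at the plate median or of vehicle wells; lower values mean less growth of the strain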
# Details: S. cerevisiae deletion strains, growth OD
structure (smiles),measurement,setting,value
COC(=O)c1cc(=O)c(O)c2c(O)c(O)ccc2c1,normalized growth,"locus YJR043C, strain POL32, hits give low values",0.709 (active)
same,normalized growth,"locus YJR066W, strain TOR1, hits give low values",0.556 (active)
same,normalized growth,"locus YKL009W, strain mrt4, hits give low values",0.773 (active)
same,normalized growth,"locus YKL068W, hits give low values",0.808 (active)
same,normalized growth,"locus YKL085W, strain MDH1 (second series), hits give low values",0.793 (active)
same,normalized growth,"locus YKL085W, strain MDH1, hits give low values",0.793 (active)
same,normalized growth,"locus YKL160W, strain elf1, hits give low values",1.01
same,normalized growth,"locus YKL190W, strain CNB1, hits give low values",0.593 (active)
same,normalized growth,"locus YKR001C, strain vps1, hits give low values",0.764 (active)
same,normalized growth,"locus YKR026C, strain gcn3, hits give low values",0.961
same,normalized growth,"locus YKR091W, strain srl3, hits give low values",0.994
same,normalized growth,"locus YLL001W, strain dnm1, hits give low values",0.99
same,normalized growth,"locus YLL026W, hits give low values",0.994
same,normalized growth,"locus YLL041C, strain sdh2, hits give low values",0.999
same,normalized growth,"locus YLR027C, strain aat2, hits give low values",0.996
same,normalized growth,"locus YLR039C, strain RIC1, hits give low values",0.354 (active)
same,normalized growth,"locus YLR058C, strain SHM2, hits give low values",0.696 (active)
same,normalized growth,"locus YLR102C, strain apc9, hits give low values",0.966
same,normalized growth,"locus YLR113W, strain HOG1, hits give low values",0.795 (active)
same,normalized growth,"locus YLR221C, strain rsa3, hits give low values",0.97
same,normalized growth,"locus YLR258W, strain gsy2, hits give low values",0.996
same,normalized growth,"locus YLR262C, strain YPT6 (second series), hits give low values",0.847 (active)
same,normalized growth,"locus YLR268W, strain sec22, hits give low values",0.707 (active)
same,normalized growth,"locus YLR320W, strain mms22, hits give low values",0.984
same,normalized growth,"locus YLR342W, strain FKS1 (second series), hits give low values",0.569 (active)
same,normalized growth,"locus YLR342W, strain FKS1, hits give low values",0.978
same,normalized growth,"locus YLR357W, strain rsc2, hits give low values",0.925
same,normalized growth,"locus YLR370C, strain arc18, hits give low values",0.999
same,normalized growth,"locus YLR371W, strain rom2, hits give low values",0.781 (active)
same,normalized growth,"locus YLR384C, strain iki3, hits give low values",0.995
same,normalized growth,"locus YLR418C, strain cdc73, hits give low values",0.629 (active)
same,normalized growth,"locus YML016C, strain PPZ1, hits give low values",0.771 (active)
same,normalized growth,"locus YML032C, strain rad52, hits give low values",0.73 (active)
same,normalized growth,"locus YML120C, strain ndi1, hits give low values",0.997
same,normalized growth,"locus YML124C, strain tub3, hits give low values",0.952
same,normalized growth,"locus YMR058W, strain fet3, hits give low values",0.89 (active)
same,normalized growth,"locus YMR078C, strain ctf18, hits give low values",0.943
same,normalized growth,"locus YMR125W, strain sto1, hits give low values",0.989
same,normalized growth,"locus YMR129W, hits give low values",0.988
same,normalized growth,"locus YMR205C, strain PFK2, hits give low values",0.987
same,normalized growth,"locus YMR223W, strain ubp8, hits give low values",0.818 (active)
same,normalized growth,"locus YMR231W, strain pep5, hits give low values",0.995
same,normalized growth,"locus YMR263W, strain SAP30, hits give low values",0.882 (active)
same,normalized growth,"locus YMR307W, strain GAS1, hits give low values",0.477 (active)
same,normalized growth,"locus YNL067W, strain RPL9B, hits give low values",0.745 (active)
same,normalized growth,"locus YNL071W, strain lat1, hits give low values",1.02
same,normalized growth,"locus YNL153C, strain GIM3, hits give low values",0.841 (active)
same,normalized growth,"locus YNL183C, strain NPR1, hits give low values",0.643 (active)
same,normalized growth,"locus YNL209W, strain ssb2, hits give low values",0.99
same,normalized growth,"locus YNL233W, strain BNI4, hits give low values",0.678 (active)
same,normalized growth,"locus YNL248C, strain rpa49, hits give low values",0.99
same,normalized growth,"locus YNL250W, strain rad50, hits give low values",0.62 (active)
same,normalized growth,"locus YNL271C, strain bni1, hits give low values",0.731 (active)
same,normalized growth,"locus YNL298W, strain CLA4, hits give low values",0.725 (active)
same,normalized growth,"locus YNL307C, strain MCK1, hits give low values",0.953
same,normalized growth,"locus YNL322C, strain KRE1 (second series), hits give low values",0.967
same,normalized growth,"locus YNL322C, strain KRE1, hits give low values",0.638 (active)
same,normalized growth,"locus YNR049C, strain mso1, hits give low values",0.998
same,normalized growth,"locus YNR052C, strain pop2, hits give low values",0.7 (active)
same,normalized growth,"locus YOL006C, strain TOP1, hits give low values",0.326 (active)
same,normalized growth,"locus YOL012C, strain htz1",0.795
same,normalized growth,"locus YOL147C, strain pex11, hits give low values",0.91 (active)
same,normalized growth,"locus YOR001W, strain rrp6, hits give low values",0.985
same,normalized growth,"locus YOR061W, strain CKA2, hits give low values",0.664 (active)
same,normalized growth,"locus YOR069W, strain VPS5, hits give low values",0.796 (active)
same,normalized growth,"locus YOR070C, strain gyp1, hits give low values",0.995
same,normalized growth,"locus YOR080W, strain dia2, hits give low values",0.983
same,normalized growth,"locus YOR083W, strain WHI5, hits give low values",1
same,normalized growth,"locus YOR106W, strain vam3, hits give low values",0.966
same,normalized growth,"locus YOR136W, strain idh2, hits give low values",0.869 (active)
same,normalized growth,"locus YOR144C, strain elg1, hits give low values",0.822 (active)
same,normalized growth,"locus YOR184W, strain ser1, hits give low values",0.801 (active)
same,normalized growth,"locus YOR231W, strain MKK1, hits give low values",0.672 (active)
same,normalized growth,"locus YOR265W, strain rbl2, hits give low values",0.994
same,normalized growth,"locus YOR270C, strain vph1, hits give low values",1.04
same,normalized growth,"locus YOR290C, strain snf2, hits give low values",0.94
same,normalized growth,"locus YOR316C, strain cot1, hits give low values",0.952
same,normalized growth,"locus YPL051W, strain arl3, hits give low values",0.982
same,normalized growth,"locus YPL078C, strain atp4, hits give low values",1.02
same,normalized growth,"locus YPL106C, strain sse1, hits give low values",0.965
same,normalized growth,"locus YPL240C, strain hsp82, hits give low values",0.978
same,normalized growth,"locus YPL241C, strain CIN2, hits give low values",0.943
same,normalized growth,"locus YPL256C, strain CLN2, hits give low values",0.787 (active)
same,normalized growth,"locus YPR119W, strain clb2, hits give low values",0.94
same,normalized growth,"locus YPR141C, strain kar3, hits give low values",0.777 (active)
same,normalized growth,"locus YPR163C, strain tif3, hits give low values",0.832 (active)
same,normalized growth,"locus YPR167C, strain met16, hits give low values",0.802 (active)
same,normalized growth,"strain wtn01, hits give low values",0.785 (active)
